Structures are written as SMILES. Records with an inconclusive call do not appear. A number with no mark means an inactive call. Calls of active or inactive are those of the source. The call rests on the fitted dose curve; in most records, active means well fitted inhibition curve with a large enough effect; inconclusive means small, poorly fitted or top-dose-only effect; inactive means flat fitted curve, though single readings scatter.

A short description of this experiment: Drug repurposing screens with cells derived from glioblastoma tumor samples (AID 1345199). Further: nearly all actives have a fitted effect of over 40% in size. Conditions: GBM patient neurospheres viability, ATP luminescence, 48 h. As for the experimental part: CD133+ cells were isolated from GBM patient biopsies and cultured as neurospheres. Neurospheres from four patients were used to screen the NCATS pharmaceutical collection (NPC) library of approved drugs and bioactive compounds. […] The neurospheres were incubated with drugs for 48 hours in 1536-well format, then assayed with an ATP content cell viability assay. […] These hits were cherry picked to confirm activity in the four original GBM lines screened plus three other slower growing GMB lines (unable to yield enough cells for a full primary screen). Variable activities of the confirmed primary hits in the different GBM patient lines were observed. The patient line 206 responded to the greatest number of compounds and line 923 responded to the least amount of active compounds.

Setting [1] is: at 45.9 µM (top of the series), tumour line B.
Setting [2] is: at 46.1 µM (top of the series), tumour line C.
The mark [3] stands for this setting: at 45.9 µM (top of the series), tumour line D.
The mark [4] stands for this setting: at 46 µM (top of the series), tumour line A.
On the % scale 0 is the no-effect control and ±100 the full control effect; potency means the concentration at half of the fitted maximal effect.

Regarding `O=C(O)COCCN1CCN(C(c2ccccc2)c2ccc(Cl)cc2)CC1` (stereo unspecified), the activity, negative = cell killing is, setting by setting: (at 20 µM (top of the series), tumour line C) -26.4%; (at 21.2 µM (top of the series), tumour line B) -3.42%; (at 21.2 µM (top of the series), tumour line D) -18.8%; (at 21.3 µM (top of the series), tumour line A) -26.6%.
On to `C1COC(NC(C2CC2)C2CC2)=N1`, for which the activity, negative = cell killing under setting [1] was -27.8% and the activity, negative = cell killing under setting [2] is -23.7%.
In the case of `O=C1CCC(N2C(=O)c3ccccc3C2=O)C(=O)N1` (stereo unspecified), the activity, negative = cell killing runs as follows: under setting [1], -4.2%; under setting [3], -2.61%; under setting [4], -6.31%; under setting [2], 3.21%.
Take `Cc1cn[nH]c1`: the activity, negative = cell killing was 0.573% under setting [1], -5.07% under setting [3], -17.3% under setting [4] and -3.17% under setting [2].
Regarding `O=C1CCc2cc(OCCCCc3nnnn3C3CCCCC3)ccc2N1`, the activity, negative = cell killing by setting is: under setting [1], -16.9%; under setting [3], -10.7%; under setting [2], -10.2%.
Consider `Cn1cnc([N+](=O)[O-])c1Sc1ncnc2nc[nH]c12`, for which the activity, negative = cell killing under setting [1] is -21.8% and the activity, negative = cell killing under setting [2] is -41.7%. Also, the Potency (tumour line A) is 2.51 µM (active).
In the case of `Cc1c(C)c2c(c(C)c1O)CCC(C)(COc1ccc(CC3SC(=O)NC3=O)cc1)O2` (stereo unspecified), the activity, negative = cell killing is, setting by setting: under setting [1], -4.67%; under setting [2], -19.7%.
In the case of `O=NN(CCCl)C(=O)NCCCl`, the activity, negative = cell killing by setting is: under setting [1], -7.98%; under setting [3], -22.2%; under setting [4], -13.2%; under setting [2], -21%.
For the compound `NC[C@H](O)c1ccc(O)c(O)c1`, the activity, negative = cell killing was -10.5% under setting [1], -7.44% under setting [3], -26.2% under setting [4] and -17.3% under setting [2].
Regarding `O=c1[nH]cnc2[nH]ncc12`, the activity, negative = cell killing by setting is: under setting [1], -5.74%; under setting [3], -0.0406%; under setting [4], -9.81%; under setting [2], 7.88%.
Take `N[C@@H]1CONC1=O`: the activity, negative = cell killing under setting [1] was -2.69%; the activity, negative = cell killing under setting [3] was 4.98%; the activity, negative = cell killing under setting [4] is -17.4%; the activity, negative = cell killing under setting [2] is -0.848%.
Regarding `NC(N)=NC(=O)c1nc(Cl)c(N)nc1N`, the activity, negative = cell killing is -15.1% under setting [3], 18.9% under setting [4] and -11.2% under setting [2].

(Values after PubChem BioAssay (NCATS).)
